TIM10 inh = growth inhibitors of TIM10 yeast strain; S. cerevisiae TIM10 strain growth, BacTiter-Glo luminescence, 24 h; inhibition, % at 10 µM; hit rate 1.4% among 330,000; AID 463195;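 active means inhibition of 40% or more at the single tested concentration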;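 further: wild-type TIM10 isogenic control strain grown at permissive 25 °C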
PfHsp90 set2 = reduces growth (ATP signal) of yeast expressing P. falciparum Hsp90; S. cerevisiae expressing PfHsp90, BacTiter-Glo ATP, 48 h; yeast lacking PDR1 and PDR3 efflux regulators; inhibition, % at 9.4 µM; hit rate 0.32% among 310,000;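 active means every replicate shows inhibition above about 80%, whatever the replicate mean, limit read from the data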;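 further: 0% = DMSO neutral controls and 100% = 20 µM radicicol positive controls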
tim10-1 inh = inhibits growth of tim10-1 mutant yeast | S. cerevisiae tim10-1 ts strain growth, BacTiter-Glo, 24 h | inhibition, % at 20 µM | hit rate 2.2% among 330,000;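 active means inhibition of at least 40%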;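 further: mutant grown at 25 °C; 0% = DMSO wells with yeast and 100% = wells holding no yeast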
ATG4B inhibitor = ATG4B (human) cysteine protease inhibition | Q9Y4P1 | ATG4B cleavage of LC3-PLA2, NBD-HPC fluorescence, 1 h | inhibition, % at 8.33 µM | hit rate 0.51% among 340,000 | AID 504462; in the data active means inhibition above about 40%
Target sequence (Q9Y4P1 whole entry, looked up): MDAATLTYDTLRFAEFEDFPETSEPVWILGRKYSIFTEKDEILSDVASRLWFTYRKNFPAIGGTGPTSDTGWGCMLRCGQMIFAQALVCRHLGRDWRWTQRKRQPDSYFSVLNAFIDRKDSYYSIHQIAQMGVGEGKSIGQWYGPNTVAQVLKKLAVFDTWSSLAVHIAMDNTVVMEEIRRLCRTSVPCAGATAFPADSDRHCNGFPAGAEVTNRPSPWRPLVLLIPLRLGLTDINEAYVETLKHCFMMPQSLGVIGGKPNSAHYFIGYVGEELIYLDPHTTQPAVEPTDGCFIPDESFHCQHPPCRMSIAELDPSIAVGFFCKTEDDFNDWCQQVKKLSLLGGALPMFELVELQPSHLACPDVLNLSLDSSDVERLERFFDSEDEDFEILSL
SKKanGAS inh = SKKanGAS growth inhibition. S. pyogenes SKKanGAS, kanamycin growth, BacTiter-Glo, 6 h. inhibition, % at 7.5 µM. hit rate 1.3% among 300,000;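 active means mean replicate score, as percent of positive control median, at least 50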;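 further: strain carries kanamycin resistance gene driven by streptokinase promoter and grows in 40 µg/ml kanamycin; loss of luminescence reflects streptokinase promoter inhibition or plain growth inhibition; 0% = median of DMSO wells and 100% = positive control at its reference dose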
tim23-1 inh = growth inhibitors of tim23-1 mutant yeast; inhibition, % at 20 µM; AID 463212; hit rate 1.3% among 330,000; S. cerevisiae tim23-1 growth, BacTiter-Glo luminescence, 24 h;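 active means growth inhibition of the mutant yeast at or above 50%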;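 further: temperature-sensitive mutant grown at 25 °C; plate controls were DMSO-treated mutant yeast for no effect and medium wells lacking yeast for full effect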
tim10-1 confirm = tim10-1 yeast growth inhibition, confirmed; inhibition, % at 20 µM; S. cerevisiae tim10-1 ts strain growth, BacTiter-Glo, 24 h; shares compounds with tim10-1 inh; hit rate 56% among 7,400; AID 463213;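 active means inhibition of yeast growth at or above a set limit in either of two repeat tests at 20 µM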;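 further: tim10-1 mutant grown at permissive 25 °C to find synthetic lethal compounds; 0% = DMSO yeast wells and 100% = medium wells without yeast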
tim10 confirm = confirmation of TIM10 yeast growth inhibitors. shares compounds with TIM10 inh. hit rate 63% among 4,600. AID 463215. inhibition, % at 10 µM. S. cerevisiae tim10 strain growth, BacTiter-Glo luminescence, 24 h;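 active means inhibition of yeast growth at or above a set limit in either of two replicates at 10 µM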;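 further: this counterscreen used the strain with wild-type TIM10; 0% = yeast with DMSO and 100% = medium wells lacking yeast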
tim23-1 conf = confirmation of tim23-1 mutant yeast growth inhibitors | S. cerevisiae tim23-1 growth, BacTiter-Glo luminescence, 24 h | inhibition, % at 20 µM | shares compounds with tim23-1 inh | AID 463218 | hit rate 83% among 4,400;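 active means inhibition above about 39% in either of two replicate wells at 20 µM, limit read from the data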;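 further: temperature-sensitive tim23-1 mutant grown at 25 °C; 0% = DMSO wells with yeast and 100% = medium wells without yeast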
* marks the source's active call; other numbers are inactive results; . = not tested or not shown. Only some compounds are listed: those with a hit (about 4.7% of all), similar ones and a draw of the others.

SMILES	TIM10 inh	PfHsp90 set2	tim10-1 inh	ATG4B inhibitor	SKKanGAS inh	tim23-1 inh	tim10-1 confirm	tim10 confirm	tim23-1 conf
O=c1[nH][nH]c(-c2ccccc2O)c1C(C[N+](=O)[O-])c1cccc(Cl)c1 (stereo not given)	48*	-15	44*	-8	46	56*	44*	-8	55*
CCN(CC)c1ccc(NC(=O)COc2ccccc2C#N)cc1S(=O)(=O)Nc1ccccc1OC	9	0	22	7	-3	22	.	.	.
CC(C)(Oc1ccc(Cl)cc1)C(=O)NCCN1C(=O)S/C(=C/c2cccnc2)C1=O	51*	34	48*	27	0	53*	44*	-38	48*
Cc1nnc(N2C(=O)c3cccc4c([N+](=O)[O-])ccc(c34)C2=O)s1	36	11	85*	-1	0	67*	64*	.	68*
COc1ccc(/C=C2\COc3ccccc3C2=O)cc1OC	50*	14	57*	5	-5	70*	57*	12	58*
CC(=O)NNC(=O)CCn1nnc2ccccc21	1	15	11	-5	-5	-4	.	.	.
Oc1cccc(Nc2nc(O)c(/C=C3\C=Nc4ccccc43)s2)c1	18	-18	-1	25	.	-7	.	.	.
COC(=O)c1ccc(NN=Nc2ccc(C)cc2)cc1	-13	-5	24	-9	4	18	.	.	.
Oc1c(I)cc(Cl)c2cccnc12	56*	111*	67*	12	100*	70*	56*	70*	73*
Cc1ccc(O)c(Sc2cc(C)ccc2O)c1	27	-20	47*	-4	9	53*	28	.	45*
CCCCOc1cccc(-c2nnc(N)s2)c1	29	11	53*	4	0	52*	36*	.	50*
Cc1cc(/C=C2\SC(=S)NC2=O)c(C)n1-c1ccccc1	6	.	24	23	41	29	.	.	.
Cc1ccc(CNc2oc(-c3cccs3)nc2C#N)cc1	18	-12	44*	-6	1	52*	26	.	46*
O=C(OC(c1ccccc1)c1nccc2ccccc12)c1cc([N+](=O)[O-])cc([N+](=O)[O-])c1 (stereo not given)	43*	-61	54*	-9	7	57*	45*	-7	47*
Cc1ccc(C(=O)/C=C/c2ccc(-c3ccc(C)cc3)o2)cc1	57*	-108	63*	19	0	60*	64*	66*	76*
O=C1c2ccccc2C(=O)c2c([N+](=O)[O-])ccc(O)c21	35	-13	59*	-10	.	59*	38*	.	69*
COc1ccc2nc3oc(C(=O)N4CC(C)CC(C)C4)cc3cc2c1 (stereo not given)	15	-14	59*	17	1	54*	5	.	41*
COc1ccc(OC)c(NC(=O)c2cc3n(n2)C(C(F)(F)F)CC(c2ccc4c(c2)OCO4)N3)c1 (stereo not given)	-11	-12	-18	14	31	17	.	.	.
COc1ccc2[nH]c3c4c(ccc3c2c1)C(=O)C=CC4=O	79*	7	62*	5	.	76*	77*	99*	-23
Cc1sc2ncnc(Sc3ccccc3C(=O)Nc3ccc(Br)cc3)c2c1C	29	-3	32	-5	11	34	.	.	.
COc1ccc(-n2c(SCC(=O)Nc3nc(C)cs3)nnc2-c2ccoc2C)cc1	22	-18	22	-15	-1	19	.	.	.
Fc1c(F)c(F)c(N/N=C/c2c[nH]c3ccccc23)c(F)c1F	61*	-24	59*	14	33	80*	55*	-2	43*
O=C(N/N=C/c1ccccn1)c1cc(Br)ccc1O	16	-7	8	-1	36	18	.	.	.
CCCN1C(=O)/C(=C2\SC(N3CCCCC3)=NC2=O)c2ccccc21	30	9	42*	-6	19	50*	32*	.	48*
Cc1cc(NC(=O)Nc2cccc(Cl)c2)n(-c2ccccn2)n1	29	-3	54*	-10	-2	70*	41*	.	76*
SMILES	TIM10 inh	PfHsp90 set2	tim10-1 inh	ATG4B inhibitor	SKKanGAS inh	tim23-1 inh	tim10-1 confirm	tim10 confirm	tim23-1 conf
N/C(=N\OC(=O)/C=C/c1ccccc1)c1ccccc1	45*	-18	43*	1	-1	77*	53*	63*	73*
COC(=O)c1ccc(NC(=S)NC(=O)C2CCC2)cc1	22	6	35	1	-1	50	.	.	.
C/C(O)=C(\C#N)c1nnc2n1CCCCC2	-5	-54	-6	1	1	-11	.	.	.
N/C(=N\OC(=O)c1cccnc1)c1ccccc1Cl	20	0	6	-2	-3	13	.	.	.
O=C(/C=C/c1cccc([N+](=O)[O-])c1)c1cccs1	69*	93*	57*	-9	3	52*	52*	72*	49*
CCCn1c(=O)c(C(=O)Nc2c(C)n(C)n(-c3ccccc3)c2=O)c(O)c2ccccc21	6	.	10	-5	.	14	.	.	.
Cc1cc2c(s1)c1cnn(-c3ccccc3)c(=O)c1n2C	1	-39	13	0	.	1	.	.	.
O=c1cc(-c2ccccc2Cl)oc2c([N+](=O)[O-])c(O)cc(O)c12	-6	-30	9	18	26	-5	.	.	.
Nc1ccc(C(=O)OCc2nc3cc4ccccc4cc3[nH]2)cc1	-28	-40	-38	-8	-2	-9	.	.	.
Cc1ccc(NC(=S)NC(=O)C2CC2)cc1Cl	30	-2	49*	3	.	61*	14	.	49*
CN1CCN(c2cc(N3CCN(C(=O)c4ccco4)CC3)c3c4c(onc24)-c2ccccc2C3=O)CC1	47*	-1	56*	11	7	69*	47*	48*	74*
COc1ccc(C(=O)c2c(C(F)(F)F)oc3c2C(=O)c2ccccc2C3=O)cc1OC	38	-23	52*	12	100*	67*	40*	.	68*
COc1ccc(C(C(=O)Nc2ccc(F)cc2)N(C(=O)Cn2nnc3ccccc32)C2CC2)cc1 (stereo not given)	-7	-9	-6	-37	1	-12	.	.	.
Cc1cc2[nH]c3ccccc3c2cn1	0	-2	1	3	-6	6	.	.	.

Source: PubChem BioAssay
